Screening results (PubChem)
Compounds with a hit are over-represented: about 5.2% of the library has one in this group of screens.
Vif imaging = HIV Vif self-association inhibitors, primary screen, imaging, HEK293T, single point. actives 0.35% (n = 340,000). HEK293T cells, Vif self-association by quenched fluorescence, 24 h. inhibition, % at 7.49 µM. AID 602346, 2012; in the data active = inhibition above about 50%, passing the limit was not always enough; inconclusive = no clear call, values can overlap the other calls; inactive = below about 31%
esBAF inh = Bmi1 luciferase reporter increase in mESCs, primary screen, esBAF inhibitor project, mouse ES cells, Bmi1 luciferase knock-in, single point; 24 h; 100% = twice the neutral-well signal; reporter increase, % at 12.5 µM; actives 2% (n = 350,000); AID 602393, 2012; in the data active = activation above about 40%; inconclusive = no clear call, values can overlap the other calls;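 also: 0% = median of the plate's neutral control wells and 100% = double that signal; a rise in the Bmi1 reporter signal indicates esBAF inhibition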
NadD inh = inhibitors of S. aureus NadD, primary screen, biochemical, colorimetric, uHTS. purified NadD enzyme, colorimetric absorbance read-out. inhibition, % at 20 µM. actives 0.78% (n = 360,000); in the data active = inhibition above about 26%
SMARCA2 activ = SMARCA2 (BRM) function activators, primary screen, cell-based, luminescence, high throughput; MG213 cells, MMTV-luciferase reporter, dexamethasone, overnight; activation, % at 9.1 µM; actives 1% (n = 370,000); AID 652017, 2013; in the data active = activation above about 7.8%;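 also: 0% = vehicle wells and 100% = reference activator wells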
SKN-1 block = suppressors of acrylamide-induced Pgst-4::GFP reporter in worms, primary screen, SKN-1 inhibitor project, whole organism, uHTS, GFP/RFP fluorescence ratio, strain VP596. C. elegans VP596 Pgst-4::GFP/RFP ratio, 24 h. inhibition, % at 21.8 µM. actives 0.49% (n = 360,000). AID 624304, 2012;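 active = interference check ratio from 0.5 to 1.5 plus GFP to RFP signal ratio inhibition reaching or exceeding a fixed threshold, cut at about 30% in these data, passing the limit was not always enough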
GRIN3A LBD mod = binders of NR3A ligand-binding domain, primary screen, biophysical, differential scanning fluorimetry, uHTS; Glutamate receptor ionotropic, NMDA 3A (GRIN3A) ligand-binding domain; NR3A LBD differential scanning fluorimetry, Tm shift; 0% = protein alone, 100% = glycine-bound protein; Tm shift relative to glycine control, % at 25 µM; actives 2.5% (n = 340,000); AID 1259313, 2017;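 active = melting temperature shift of at least 10% of the positive control shift, at one fixed dose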
Starred values were filed as active, the others as inactive; u = inconclusive; x = not tested or not shown; ! = repeats disagree.

SMILES | Vif imaging | esBAF inh | NadD inh | SMARCA2 activ | SKN-1 block | GRIN3A LBD mod
COc1ccc(C(=O)Nc2ccc(C(=O)Nc3cccc(C)c3)cc2)cc1 | x | x | 7.0 | -1.7 | -18.1 | 14.2*
O=C(Nc1nnc(-c2ccccc2Cl)s1)c1ccccc1F | 9.9 | 51.3* | 4.8 | -0.7 | -4.6 | 2.3
C[C@H](CO)N1C[C@H](C)[C@@H](CN(C)Cc2ccncc2)OCCCC[C@H](C)Oc2ccc(N(C)C)cc2C1=O | x | 1.9 | x | x | x | x
CC(C)(C)c1cc(C(=O)Nc2cccc3ccccc23)ccn1 | -16.1 | 9.5 | -3.0 | -3.0 | -0.1 | 683.0*
CCOC(=O)c1ccc(N2CCN(c3ccccc3F)CC2)c(NC(=O)Nc2cccc(OC)c2)c1 | -8.4 | 3.9 | 14.7 | -6.0 | 13.3 | 10.6*
COc1ccc(CN(C)C[C@@H]2OCCCC[C@@H](C)Oc3ccc(NC(=O)Nc4c(C)noc4C)cc3C(=O)N([C@@H](C)CO)C[C@H]2C)cc1 | x | 4.4 | x | x | x | x
O=C(CC1SC(=O)N(c2ccccc2)C1=O)Nc1ccc(Cl)cc1 (stereo unspecified) | -6.2 | x | 2.7 | 3.7 | 5.2 | 22.1*
CCOC(=O)c1sc2nc3c(SCCC(=O)O)cc(C(=O)c4cc(OC)ccc4O)cn3c(=O)c2c1C | -12.2 | x | 43.5* | 2.2 | 10.8 | -2.1
O=C(Nc1ccccc1F)N[C@H]1CC[C@H](CCNS(=O)(=O)c2ccc(Cl)cc2)O[C@@H]1CO | x | 7.8 | x | x | x | x
COc1ccc(OC)c2[nH]c(C(=O)N/N=C/c3ccccc3O)cc12 | -1.6 | -57.5 | 7.9 | -4.4 | 5.1 | 17.6*
CC(=O)c1ccc(NC(=O)c2cccc(S(=O)(=O)N3CCN(C)CC3)c2)cc1 | 12.2 | 57.7* | 2.8 | 2.2 | 0.1 | -0.7
CCc1ccc(C(=O)N/N=C(\C)c2cccnc2)s1 | 1.7 | 43.3* | -2.4 | 3.7 | 11.5 | -0.9
CN(Cc1ccco1)c1ncnc2ccc(-c3ccc4c(c3)OCO4)cc12 | -0.9 | -3.4 | -1.0 | 0.5 | 13.9 | -1.4
CC(=O)Nc1c(S(=O)(=O)c2ccccc2)c2nc3ccccc3nc2n1Cc1ccccc1 | -9.0 | x | 5.0 | -0.2 | 9.3 | -6.1
Clc1ccccc1-c1nc(-c2cccnc2)no1 | x | 23.8 | -3.6 | 4.7 | 33.9* | 2.6
Fc1ccccc1CNC(=S)Nc1cccc(C(F)(F)F)c1 | 9.2 | x | -4.7 | -3.5 | -5.3 | 14.0*
COc1ccc(NS(=O)(=O)c2ccc3[nH]c(=O)[nH]c3c2)cc1 | 39.7 | -1.4 | -4.4 | 2.9 | 23.6 | 2.1
CCNC(=O)C[C@@H]1CC[C@H]2[C@H](COc3ccc(NC(=O)c4cccc(C(F)(F)F)c4)cc3C(=O)N2C)O1 | x | -0.3 | x | x | x | x
C/C=C/c1cnc2c(c1)C(=O)N([C@@H](C)CO)C[C@H](C)[C@H](CN(C)Cc1ccncc1)O2 | x | -1.8 | x | x | x | x
O=C(NC1CCCC1)c1cc(-c2ccc(Cl)cc2Cl)on1 | 16.0 | 18.5 | 8.5 | 4.7 | 1.1 | -4.0
CCCCCCCCCC[N+](C)(C)CC/C=C1/c2ccccc2Sc2ccc(Cl)cc21 | -3.6 | -13.0 | 26.2 | x | 18.8 | 22.2*
C[C@@H]1CN([C@@H](C)CO)C(=O)c2cc(NS(=O)(=O)c3cn(C)cn3)ccc2O[C@H]1CN(C)S(=O)(=O)c1cn(C)cn1 | x | -2.0 | x | x | x | x
CC(C)NC(=O)Nc1ccc2c(c1)C(=O)N([C@@H](C)CO)C[C@@H](C)[C@@H](CN(C)Cc1ccccc1)OCCCC[C@@H](C)O2 | x | 2.6 | x | x | x | x
COc1ccc(NC(=O)c2cccc(NC(=O)c3ccccc3)c2)cc1 | -0.7 | 40.9* | -7.1 | -1.8 | -10.0 | -1.4
CC(=O)Oc1ccc(-c2csc(Nc3ccccn3)n2)cc1 | -20.8 | 32.8 | -2.4 | -3.3 | 18.5 | x
SMILES | Vif imaging | esBAF inh | NadD inh | SMARCA2 activ | SKN-1 block | GRIN3A LBD mod
CCOc1cc2c(cc1OCC)C(C(=O)O)C(c1cc(OC)c(OC)c(OC)c1)N(C)C2=O (stereo unspecified) | -0.7 | -5.8 | 8.1 | -3.4 | 35.7* | 1.5
CCSc1nnc(Nc2ccccc2)s1 | 4.4 | 58.5* | 3.9 | 3.1 | -0.1 | -0.8
CC(C)[C@@H](C)NC(=O)N(C)C[C@@H]1OCc2ccccc2-c2c(n(C)c3ccccc23)C(=O)N([C@H](C)CO)C[C@@H]1C | x | 4.7 | x | x | x | x
Cc1ccc(OC(=O)c2cccc([N+](=O)[O-])c2)c(-n2nc3ccccc3n2)c1 | x | 84.5* | -9.1 | 5.9 | 12.2 | 1.0
COc1cccc(S(=O)(=O)Nc2ccc3c(c2)OC[C@@H](C)NC[C@@H](C)[C@H](OC)CN(C)C3=O)c1 | x | -0.3 | x | x | x | x
CC1=Nc2ccccc2/C1=C/c1nc(-c2ccc(C)s2)oc1O | 0.4 | x | 11.8 | 0.5 | 7.1 | 20.1*
Cc1ccccc1S(=O)(=O)N(C)C[C@H]1OCc2ccccc2-c2c(n(C)c3ccccc23)C(=O)N([C@@H](C)CO)C[C@H]1C | x | -1.4 | x | x | x | x
C[C@@H]1CN([C@H](C)CO)C(=O)c2cccc(NS(C)(=O)=O)c2O[C@H]1CN(C)C | x | 1.7 | x | x | x | x
CC(=O)Nc1ccc2nc(NC(=O)COc3ccccc3Cl)sc2c1 | 6.0 | 59.5* | 1.3 | 5.5 | -4.4 | 19.9*
Cc1ccc(C)c(NS(=O)(=O)c2ccc3c(c2)Cc2cc(S(=O)(=O)Nc4cc(C)ccc4C)ccc2-3)c1 | -8.8 | x | 21.2 | -3.2 | -7.2 | 18.0*
C/C=C/c1ccc([C@H]2[C@@H](CO)N(C(C)=O)[C@H]2CN(C)C(=O)c2ccccn2)cc1 | x | 5.1 | x | x | x | x
Cc1noc(C)c1NC(=O)NCC[C@H]1CC[C@@H](NC(=O)c2ccc(F)cc2)[C@H](CO)O1 | x | 2.7 | x | x | x | x
C[C@@H]1CN([C@H](C)CO)C(=O)c2cc(NC(=O)C3CCCCC3)ccc2O[C@@H](C)CCCCO[C@@H]1CN(C)C(=O)CCCN(C)C | x | -4.3 | x | x | x | x
COc1ccc(/C=C2/SC(=S)N(NS(=O)(=O)c3ccccc3)C2=O)cc1 | -6.3 | x | 13.6 | -1.6 | 10.7 | -5.3
CCCNC(=O)Nc1ccc2c(c1)OC[C@H](C)N(C(=O)CC)C[C@@H](C)[C@@H](OC)CN(C)C2=O | x | 3.1 | x | x | x | x
CO[C@@H](CN(C)S(=O)(=O)c1ccc(C)cc1)[C@H](C)CN(C(=O)Nc1ccccc1F)[C@@H](C)CO | x | 11.2 | x | x | x | x
COc1ccccc1-c1cc(C(F)(F)F)nc(S(=O)(=O)CCCC(=O)Nc2cc(C)on2)n1 | 60.2* | 8.1 | -1.2 | -0.2 | 7.9 | 4.9
CCC(=O)N1C[C@H](O)COC[C@@H]2O[C@@H](CC(=O)NCC3CCCCC3)CC[C@H]21 | x | -7.4 | x | x | x | x
CC1CCCC(C)N1C(=O)CSc1nnc(-c2cccs2)o1 (stereo unspecified) | -1.1 | 45.8* | -1.8 | 1.3 | -1.9 | -0.1
